Data reported in PubChem BioAssay AID2284425 (EPA ToxCast).
Records with an inconclusive call do not appear. Calls of active or inactive are those of the source. How the source made its calls: active means hit-call score of the fitted dose curve at least 0.9, where 1 is the maximum; inconclusive means response in the unintended direction; inactive means score below 0.9.

test system: Brachyury (BRA), TBXT (gene 6862); assay: CCTE_Deisenroth_DEVTOX-GLR_Ecto_BRA: CCTE's DevTox GLR-Ecto Assay Evaluation of Brachyury (BRA) Protein Expression, Deisenroth Lab
Procedure: CCTE_Deisenroth_DEVTOX-GLR_Ecto assay is a cell-based, multiplex-readout assay that uses RUES2-GLR, a human pluripotent cell line, with measurements taken at 48 hours after chemical dosing in a 384-well microplateCCTE_Deisenroth_DEVTOX-GLR_Ecto_BRA is 1 of 4 assay components calculated from the CCTE_Deisenroth_DEVTOX-GLR_Ecto assay and it measures an the percentage of cells in an mesoderm state. Using a type of inducible fluorescent protein reporter, gain-of-signal activity can be used to understand changes in gene expression with fluorescent microscopy. The percentage of BRA+ cells are determined by calculating the number of BRA+ cells divided by the cell count. To generalize the intended target to other relatable targets, this assay component is annotated to the transcription factor intended target family, where the subfamily is T-box protein.Data from the assay component CCTE_Deisenroth_DEVTOX-GLR_Ecto_BRA was analyzed as 1 assay endpoint. The endpoint is the percent BRA+ cell population minus the 0.2% DMSO control in the CCTE_Deisenroth_DEVTOX-GLR_Ecto assay. Furthermore, this assay endpoint can be referred to as a secondary readout, because this assay has produced multiple assay endpoints where this one serves as a measure of mesoderm differentiation.
All assay protocols are aligned to the DevTox GLR-Endo assay workflow (Gamble 2022). Cells are seeded into 384-well microplates for 24 hours prior to initiating differentiation in defined media for a total duration of 48 hours. A total of two chemical exposures are administered in 24-hour intervals during the 48-hour differentiation period. At the assay termination point, cells are fixed and stained with a fluorescent dye demarcating the nucleus. High-content imaging is used to acquire brightfield and fluorescent channel images across 5 fields per well. Cell identification and mean biomarker fluorescence intensities are calculated with image analysis software to determine the total cell counts for viability assessment and the biomarker expression frequency for each lineage-dependent assay. A typical experimental design tests a 10-point concentration series (1 nM - 200 uM) for 28 compounds in single technical replicate. Assay plate controls include non-differentiated pluripotent cells (baseline control), lineage-specific differentiated cells (differentiation control), and DMSO solvent exposed differentiated cells (solvent control). Experiments typically comprise a minimum of four experimental replicates (n=4).

Row | Compound | AC50 | outcome
1 | Nc1cccc2c1C(=O)N(C1CCC(=O)NC1=O)C2=O (stereo not given) | 39.1 µM (active) | –
2 | Nc1nc2ncc(CNc3ccc(C(=O)N[C@@H](CCC(=O)O)C(=O)O)cc3)nc2c(=O)[nH]1 | – | inactive
3 | CCCC(CCC)C(=O)O | – | inactive
4 | CCN(CC)CCNC(=O)c1c(C)[nH]c(/C=C2\C(=O)Nc3ccc(F)cc32)c1C | 1.12 µM (active) | –
5 | CC1(C)S[C@@H]2[C@H](NC(=O)Cc3ccccc3)C(=O)N2[C@H]1C(=O)O | – | inactive
6 | CS(=O)(=O)OCCCCOS(C)(=O)=O | – | inactive
7 | CN(Cc1cnc2nc(N)nc(N)c2n1)c1ccc(C(=O)N[C@@H](CCC(=O)O)C(=O)O)cc1 | – | inactive
8 | O=C1NS(=O)(=O)c2ccccc21 | – | inactive
9 | CC/C(=C(/CC)c1ccc(O)cc1)c1ccc(O)cc1 | – | inactive
10 | CC1=C(/C=C/C(C)=C/C=C/C(C)=C/C(=O)O)C(C)(C)CCC1 | 142 µM (active) | –
11 | O=C1NC(=O)C(c2ccccc2)(c2ccccc2)N1 | – | inactive
12 | CC(C)(c1ccc(O)cc1)c1ccc(O)cc1 | – | inactive
13 | CC(=O)Nc1ccc(O)cc1 | – | inactive
14 | CC1=C(/C=C/C(C)=C/C=C/C(C)=C\C(=O)O)C(C)(C)CCC1 | 143 µM (active) | –
15 | O=c1[nH]cc(F)c(=O)[nH]1 | 1.95 µM (active) | –
